Bioassay records (PubChem BioAssay)
Shown are actives, neighbours in structure and some others; about 28% of the full set was active somewhere.
DAT uptake mod – changed human dopamine transporter uptake under cocaine IC80 | B-score at 10 µM | 110,000 tested, 1.3% active | AID 449768 | Q01959 | LLC-PK1 hDAT cells, [14C]-dopamine uptake with cocaine IC80; actives deviate in either direction;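 active = Z score or B-score, a plate-position-corrected score, falls beyond the plate's 99.7% confidence bounds, in either direction; inactive = both scores lie inside the 99.7% bounds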;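 also: scored against the spread of the other compound wells on the same plate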
D1 mod – allosterically modulates the human D1 dopamine receptor; P21728; HEK293 D1, CRE-luciferase, dopamine EC30 potentiation; actives deviate in either direction; B-score at 10 µM; 58,000 tested, 5.9% active;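 active = luminescence count or its row- and column-corrected plate score outside the 99.7% band of the plate's sample wells, on either side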
CYP2C9 activ – CYP2C9 (human) activation. activation factor at 5 µM. recombinant CYP2C9, luciferin-H conversion, luminescence; active compounds read high; factor 1 = untreated enzyme, 0 = blocked. P11712. 96,000 tested, 1.4% active;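 active = activation factor of 2 or more for CYP2C9 at a 5 µM dose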;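 also: 0 = sulfaphenazole-blocked wells and 1 = vehicle-only wells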
Target sequence (P11712 whole entry, looked up): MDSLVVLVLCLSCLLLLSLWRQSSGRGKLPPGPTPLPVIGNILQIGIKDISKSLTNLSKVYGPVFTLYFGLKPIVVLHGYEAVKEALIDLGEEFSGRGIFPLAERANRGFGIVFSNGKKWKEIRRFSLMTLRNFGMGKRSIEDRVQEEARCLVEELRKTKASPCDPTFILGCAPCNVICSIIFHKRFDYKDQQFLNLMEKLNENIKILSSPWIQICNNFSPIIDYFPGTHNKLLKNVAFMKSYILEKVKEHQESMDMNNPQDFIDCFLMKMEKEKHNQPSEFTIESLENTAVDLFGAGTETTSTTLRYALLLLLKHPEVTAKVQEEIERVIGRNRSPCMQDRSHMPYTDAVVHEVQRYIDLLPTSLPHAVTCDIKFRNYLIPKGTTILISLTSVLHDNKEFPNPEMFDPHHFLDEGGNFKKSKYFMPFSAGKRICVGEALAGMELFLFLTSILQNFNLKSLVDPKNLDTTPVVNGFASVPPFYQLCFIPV
CYP2C19 inh – blocks human cytochrome P450 2C19; P33261; CYP2C19 Supersomes, luciferin-H EGE luminescence, 30 min; inhibition, % at 5 µM; 96,000 tested, 21% active; AID 778;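 active = CYP2C19 inhibition above a set limit at 5 µM in the primary screen, cut at about 50% in these data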;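 also: plate controls were negative control wells for no effect and 2.5 mM tranylcypromine positive control for full effect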
CYP2C19 activ – increases human CYP2C19 enzyme activity; 96,000 tested, under 10 active; recombinant CYP2C19, luciferin-H EGE luminescence; active compounds read high; 0 = fully inhibited enzyme, 1 = untreated enzyme; P33261; activation factor at 5 µM;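 active = activation factor of at least 2 at 5 µM in the primary screen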;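 also: 0 = wells with 2.5 mM tranylcypromine and 1 = vehicle-only wells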
CYP2C9 inhib – blocks human cytochrome P450 2C9; 96,000 tested, 20% active; AID 777; P11712; CYP2C9 Supersomes, luciferin-H conversion, luminescence; inhibition, % at 5 µM;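 active = blocking of liver enzyme CYP2C9 beyond about 50% at 5 µM, limit read from the data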
* marks the source's active call; other numbers are inactive results.

What do the screens show for `COc1ccccc1OC(=O)c1ccc(S(=O)(=O)N(C)C)cc1`?
DAT uptake mod: 0.58; CYP2C9 activ: 0.5; CYP2C19 inh: 36.5; CYP2C19 activ: 0.6; CYP2C9 inhib: 52.5*

How did O=C(COC(=O)Cn1c(C(F)(F)F)nc2ccccc21)Nc1ccc2c(c1)OCCO2 do in these assays?
DAT uptake mod: 0.775; CYP2C9 activ: 0.8; CYP2C19 inh: -3.6; CYP2C19 activ: 1; CYP2C9 inhib: 18.5

Results for O=C(c1oc(=O)c2ccccc2c1-c1ccccc1)N1CCOCC1 ?
DAT uptake mod: -0.636; CYP2C9 activ: 1; CYP2C19 inh: 0.3; CYP2C19 activ: 1; CYP2C9 inhib: 2.3

Results for CCOC(=O)CSc1ncnc2c1sc1nc(N3CCOCC3)c3c(c12)CCCC3 ?
DAT uptake mod: 1.12; CYP2C9 activ: 0.5; CYP2C19 inh: 17.9; CYP2C19 activ: 0.8; CYP2C9 inhib: 54.1*

What do the screens show for `Cc1ccccc1Cc1c(C)nc2nc(SCC(=O)NCc3ccco3)nn2c1C`?
DAT uptake mod: -7.93*; CYP2C9 activ: 0.3; CYP2C19 inh: 28.3; CYP2C19 activ: 0.7; CYP2C9 inhib: 66.1*

How did COc1ccc(C(C)=O)cc1CSCCC(=O)O do in these assays?
DAT uptake mod: -0.217; CYP2C9 activ: 0.7; CYP2C19 inh: 33.2; CYP2C19 activ: 0.7; CYP2C9 inhib: 30.4

Results for CCOc1ccc2c(=O)c(Oc3ccccc3OCC)coc2c1 ?
DAT uptake mod: 0.448; CYP2C9 activ: 2.1*; CYP2C19 inh: 73.6*; CYP2C19 activ: 0.3; CYP2C9 inhib: -105.3

What do the screens show for `Cc1cc(=O)[nH]c(SCC(=O)c2c(N)n(C)c(=O)n(C)c2=O)n1`?
DAT uptake mod: -1.05; CYP2C9 activ: 1.1; CYP2C19 inh: -19.2; CYP2C19 activ: 1.2; CYP2C9 inhib: -6.8

Results for CCN1N=C(c2ccccc2)Cn2c1nc1ccccc12 ?
DAT uptake mod: 0.136; CYP2C9 activ: 0.3; CYP2C19 inh: 57.6*; CYP2C19 activ: 0.4; CYP2C9 inhib: 68.8*

Results for S=c1[nH]nc(CSCc2ccccc2Cl)n1-c1ccccc1 ?
DAT uptake mod: 0.737; CYP2C9 activ: 0.2; CYP2C19 inh: 72.3*; CYP2C19 activ: 0.3; CYP2C9 inhib: 75.6*

How did CCOC(=O)c1c(NC(=O)c2cccnc2)sc(C)c1C do in these assays?
DAT uptake mod: -0.267; CYP2C9 activ: 0.8; CYP2C19 inh: 12.1; CYP2C19 activ: 0.9; CYP2C9 inhib: 20.0

What do the screens show for `C=CCn1c(SCn2nnc3ccccc3c2=O)nnc1-c1ccc(Br)cc1`?
DAT uptake mod: 0.23; D1 mod: 1.6; CYP2C9 activ: 0.2; CYP2C19 inh: 75.6*; CYP2C19 activ: 0.2; CYP2C9 inhib: 75.2*

What do the screens show for `COc1ccc(S(=O)(=O)Cc2ccc(C(=O)N3CCN(c4ccccn4)CC3)o2)cc1`?
DAT uptake mod: -0.493; D1 mod: -0.739; CYP2C9 activ: 0.2; CYP2C19 inh: 30.5; CYP2C19 activ: 0.7; CYP2C9 inhib: 80.6*

What do the screens show for `COc1cccc(NC(=O)COC(=O)c2c(-c3ccccc3)noc2C)c1`?
DAT uptake mod: 0.311; CYP2C9 activ: 0.4; CYP2C19 inh: 60.3*; CYP2C19 activ: 0.4; CYP2C9 inhib: 60.2*

How did COc1ccc(C2=NOC(C(=O)N3CCN(c4ccccc4OC)CC3)C2)cc1 (stereo not given) do in these assays?
DAT uptake mod: -1.08; D1 mod: -3.51*; CYP2C9 activ: 0.8; CYP2C19 inh: 8.5; CYP2C19 activ: 0.9; CYP2C9 inhib: 22.4

How did Nc1nc2ccccc2nc1N do in these assays?
DAT uptake mod: -8*; D1 mod: -0.337; CYP2C9 activ: 1.2; CYP2C19 inh: -7.6; CYP2C19 activ: 1.1; CYP2C9 inhib: -20.7

Results for CC(C)C(c1nnnn1C(C)(C)C)N1CCN(c2cccc(Cl)c2)CC1 (stereo not given) ?
DAT uptake mod: -0.493; D1 mod: -1.1; CYP2C9 activ: 0; CYP2C19 inh: 69.5*; CYP2C19 activ: 0.3; CYP2C9 inhib: 97.6*

How did NC(=O)CC(NC(=O)c1ccccc1)c1ccc(NCc2ccccc2)c([N+](=O)[O-])c1 (stereo not given) do in these assays?
DAT uptake mod: -0.0085

How did COc1cccc(CC(=O)NCC2COc3ccccc3O2)c1OC (stereo not given) do in these assays?
DAT uptake mod: -0.32; D1 mod: 0.288; CYP2C9 activ: 0.7; CYP2C19 inh: 64.0*; CYP2C19 activ: 0.4; CYP2C9 inhib: 27.7

How did Cn1c(SCC(=O)NCc2cccs2)nnc1-c1ccncc1 do in these assays?
DAT uptake mod: -0.406; D1 mod: -0.393; CYP2C9 activ: 1; CYP2C19 inh: 13.2; CYP2C19 activ: 0.9; CYP2C9 inhib: 4.7

Results for Clc1ccc(-c2nn3cnnc3s2)c(Cl)c1 ?
DAT uptake mod: 0.262; D1 mod: 0.362; CYP2C9 activ: 0.7; CYP2C19 inh: 88.6*; CYP2C19 activ: 0.1; CYP2C9 inhib: 29.4

Results for O=C(Cc1cccc2ccccc12)Nc1ccc(-c2cc3ccccc3oc2=O)cc1 ?
DAT uptake mod: 1.61; CYP2C9 activ: 0.6; CYP2C19 inh: -2.3; CYP2C19 activ: 1; CYP2C9 inhib: 37.4

What do the screens show for `CS(=O)(=O)Nc1cccc2cccnc12`?
DAT uptake mod: -1.69; D1 mod: -0.544; CYP2C9 activ: 2.4*; CYP2C19 inh: 4.6; CYP2C19 activ: 1; CYP2C9 inhib: -135.7

How did O=C(CCC1COc2ccccc2O1)Nc1ncccc1O (stereo not given) do in these assays?
DAT uptake mod: 0.0685; D1 mod: -0.346; CYP2C9 activ: 0.9; CYP2C19 inh: 64.3*; CYP2C19 activ: 0.4; CYP2C9 inhib: 14.1

How did CCCCc1ccc(NS(=O)(=O)N(C)C)cc1 do in these assays?
DAT uptake mod: -0.0138; D1 mod: -1.6; CYP2C9 activ: 0.1; CYP2C19 inh: 64.9*; CYP2C19 activ: 0.4; CYP2C9 inhib: 94.5*

Results for O=C(CN1C(=O)CCS(=O)(=O)c2ccccc21)Nc1ccc2c(c1)OCCO2 ?
DAT uptake mod: -1.16

How did Cc1ccc(-c2nn(CC(=O)N(C)C)c(=O)c3ccccc23)cc1S(=O)(=O)N(C)C do in these assays?
DAT uptake mod: -0.184; CYP2C9 activ: 0.4; CYP2C19 inh: 21.2; CYP2C19 activ: 0.8; CYP2C9 inhib: 62.2*

Results for COc1ccccc1NC(=O)N1CCC(c2nnc(SCC(N)=O)n2C)CC1 ?
DAT uptake mod: -0.157; CYP2C9 activ: 1; CYP2C19 inh: -8.8; CYP2C19 activ: 1.1; CYP2C9 inhib: -0.9

What do the screens show for `CC(=O)Nc1c2c(nn1-c1cccc(Cl)c1)CS(=O)C2` (stereo not given)?
DAT uptake mod: -0.528; D1 mod: -0.0522; CYP2C9 activ: 1.1; CYP2C19 inh: -3.7; CYP2C19 activ: 1; CYP2C9 inhib: -8.0

Results for Cc1cc(N2CCCCC2)nc(SCc2ccc(C#N)cc2)n1 ?
DAT uptake mod: 0.0265; D1 mod: 1.37; CYP2C9 activ: 0.4; CYP2C19 inh: 48.8; CYP2C19 activ: 0.5; CYP2C9 inhib: 63.2*

How did Cc1ccc(CNCc2cc3c(C(C)(C)C)nn(-c4ccccc4)c3[nH]c2=O)cc1 do in these assays?
DAT uptake mod: 1.67; CYP2C9 activ: 0.6; CYP2C19 inh: 41.6; CYP2C19 activ: 0.6; CYP2C9 inhib: 36.6

What do the screens show for `O=C(N1CCCC1)n1c(Cc2ccccc2)nc2ccccc21`?
DAT uptake mod: 0.883; D1 mod: -0.00499; CYP2C9 activ: 1.1; CYP2C19 inh: 18.5; CYP2C19 activ: 0.8; CYP2C9 inhib: -11.4
